From PubChem BioAssay (NCATS)
Records with an inconclusive call do not appear. Activity calls are given as the source filed them. Calls come from the whole dose curve; as a rule, active = well fitted curve in the direction sought with a large enough effect; inconclusive = small, poorly fitted or top-dose-only effect, or another doubt; inactive = no such curve, though single readings can be large; an effect the other way counts as inactive or inconclusive.

Legend:
JEG-3 = test: Primary qHTS to identify gynecologic anti-cancer compounds using libraries of approved drugs and bioactive compounds (AID 1345084); details: Gynecologic cancer cell panel viability, ATPlite luminescence, 48 h; series mostly up to 57.5 µM; note: nearly all actives have a fitted effect of over 55% in size
Summary of the method: (§1)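 Five-point cytotoxicity, 48 h drug exposure at 37 C, 5% CO2, on cells seeded 16 h beforehand. ATP content read by ATPlite luminescence.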

OV90 = test: as above; details: Gynecologic cancer cell panel viability, ATPlite luminescence, 48 h; series mostly up to 57.5 µM
Summary of the method: as §1

SKOV3 = test: as above; details: Gynecologic cancer cell panel viability, ATPlite luminescence, 48 h; series mostly up to 57.5 µM
Summary of the method: as §1

Tov-21-G = test: as above; details: Gynecologic cancer cell panel viability, ATPlite luminescence, 48 h; series mostly up to 57.5 µM
Summary of the method: as §1

Tov112D = test: as above; details: Gynecologic cancer cell panel viability, ATPlite luminescence, 48 h; series mostly up to 57.5 µM
Summary of the method: as §1

PA-1 = test: as above; details: Gynecologic cancer cell panel viability, ATPlite luminescence, 48 h; series mostly up to 57.5 µM
Summary of the method: as §1

[1] = qHTS assay to identify inhibitors of the type 1 interferon - major histocompatibility complex class I in skeletal muscle: Counter screen cell viability and HiBit confirmation (AID 1347412); details: iHSKM muscle cells + IFN-b, HiBiT or CellTiter-Glo, 24 h; note: nearly all actives have a fitted effect of over 60% in size
Summary of the method: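 Human myoblast knock-in line, 4.0 ng/ml IFN-beta stimulation, 24 h compound treatment. Endpoints: HiBiT lytic luminescence (HLA-B level) and CellTiter Glo (ATP). Dosing 12 concentrations, 3-fold steps, 46 uM highest final.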
% is set by controls: 0 for no effect and ±100 for the full control effect; potency is the fitted concentration of half-maximal effect.

Nc1nc2c(c(N3CCNCC3)n1)CCC1=C2[C@@H]2CCCC[C@@H]2O1
inactive: Potency (JEG-3) | Potency (OV90) | Potency (SKOV3) | Potency (Tov-21-G) | Potency (Tov112D)

NC(=O)c1csc(C2OC(CO)C(O)C2O)n1 (centres undefined)
inactive: Potency (JEG-3) | Potency (OV90) | Potency (SKOV3) | Potency (Tov-21-G) | Potency (Tov112D)

CC(C)c1cc2c(c(O)c1O)[C@@]13CCCC(C)(C)[C@@H]1[C@H](OC3=O)C2=O
inactive: Potency (JEG-3) | Potency (OV90) | Potency (SKOV3) | Potency (Tov-21-G) | Potency (Tov112D)

CC(C)(C)NS(=O)(=O)c1cncc(-c2cc(F)c3nc(N)nn3c2)c1
inactive: Potency (JEG-3) | Potency (OV90) | Potency (SKOV3) | Potency (Tov-21-G) | Potency (Tov112D)

CC1=CC(=O)CC(C)(C)[C@@]1(O)CC[C@@H](C)O[C@@H]1O[C@H](CO)[C@@H](O)[C@H](O)[C@H]1O
inactive: Potency (JEG-3) | Potency (OV90) | Potency (SKOV3) | Potency (Tov-21-G) | Potency (Tov112D)

C=C1CCC2C(C)(C)CCC[C@]2(C)[C@H]1C/C=C(\CO)C(=O)C(=O)O (some centres undefined)
inactive: Potency (JEG-3) | Potency (OV90) | Potency (SKOV3) | Potency (Tov-21-G) | Potency (Tov112D)

C=C(C(=O)O)C1CC2=C(C)CCCC2(C)C[C@@H]1O (some centres undefined)
inactive: Potency (JEG-3) | Potency (OV90) | Potency (SKOV3) | Potency (Tov-21-G) | Potency (Tov112D)

C/C=C/C=C/C(O)=C1\C(O)=C(C)C(=O)[C@@]2(C)OC(=O)[C@@](C)(NC(=O)/C=C/C(=O)O)[C@@H]12
inactive: Potency (JEG-3) | Potency (OV90) | Potency (SKOV3) | Potency (Tov-21-G) | Potency (Tov112D)

C=C[C@]1(C)C[C@H](O)[C@@H]2[C@H](OC(=O)[C@@H]2C)C1/C(C)=C/O[C@@H]1O[C@H](CO)[C@@H](O)[C@H](O)[C@H]1O (some centres undefined)
inactive: Potency (JEG-3) | Potency (OV90) | Potency (SKOV3) | Potency (Tov-21-G) | Potency (Tov112D)

C[C@@H]1CC[C@]2(C(=O)O[C@@H]3O[C@H](CO)[C@@H](O)[C@H](O)[C@H]3O)CC[C@]3(C)C(=CCC4[C@@]5(C)C[C@@H](O)[C@H](O)[C@](C)(C(=O)O)C5CC[C@]43C)[C@@H]2[C@]1(C)O (some centres undefined)
inactive: Potency (JEG-3) | Potency (OV90) | Potency (SKOV3) | Potency (Tov-21-G) | Potency (Tov112D)

C[C@@H]1O[C@@H](O[C@H]2[C@H](O)[C@@H](O)[C@H](O[C@H]3[C@H](O[C@H]4CC[C@@]5(C)C(=CC[C@@H]6C5CC[C@]5(C)[C@@H]7[C@H](C[C@@H]65)O[C@]5(CC[C@@](C)(CO[C@@H]6O[C@H](CO)[C@@H](O)[C@H](O)[C@H]6O)O5)[C@H]7C)C4)O[C@H](CO)[C@@H](O)[C@@H]3O)O[C@@H]2CO)[C@H](O)[C@H](O)[C@H]1O (some centres undefined)
active: Potency (PA-1) 1.78 µM
inactive: activity change, negative = cytotoxicity (JEG-3) 4.71% [at 11.6 µM] | activity change, negative = cytotoxicity (OV90) 5.27% [at 11.6 µM] | activity change, negative = cytotoxicity (Tov112D) 13% [at 11.6 µM]

Cc1[nH]c2ccccc2c1C1=C(NCCc2ccc(F)cc2)C(=O)N(C)C1=O
inactive: Potency (JEG-3) | Potency (OV90) | Potency (SKOV3) | Potency (Tov-21-G) | Potency (Tov112D)

C/C(=C\C=C\C(C)C1CCC2(C)C3CCC4C(C)(C)C(=O)CCC45CC35CCC12C)C(=O)O (centres undefined)
inactive: Potency (JEG-3) | Potency (OV90) | Potency (SKOV3) | Potency (Tov-21-G) | Potency (Tov112D)

COCCOc1cnc2ccn([C@H](C)c3nnc4c(F)cc(-c5cnn(C)c5)cn34)c(=O)c2c1
inactive: Potency (JEG-3) | Potency (OV90) | Potency (SKOV3) | Potency (Tov-21-G) | Potency (Tov112D)

CC1(CCOC2OC(CO)C(O)C(O)C2O)CCC23OC2(C1)C(O)CC1C(C)(C(=O)O)CCCC13C (centres undefined)
inactive: Potency (JEG-3) | Potency (OV90) | Potency (SKOV3) | Potency (Tov-21-G) | Potency (Tov112D)

C/C=C(\C)C(=O)O[C@H]1[C@@H](O[C@]2(COC(=O)CC(C)C)O[C@H](COC(=O)C(C)CC)[C@@H](OC(C)=O)[C@@H]2O)O[C@H](COC(C)=O)[C@@H](O)[C@@H]1O (some centres undefined)
inactive: Potency (JEG-3) | Potency (OV90) | Potency (SKOV3) | Potency (Tov-21-G) | Potency (Tov112D)

CCn1c(=O)c(-c2ccn[nH]2)cc2c(C)nc(N)nc21
inactive: Potency (JEG-3)
active: Potency (OV90) 14.1 µM | Potency (SKOV3) 10 µM

C[C@@H]1O[C@@H](O[C@H]2[C@H](OC(=O)[C@]34CCC(C)(C)C[C@H]3C3=CCC5[C@@]6(C)C[C@H](O)[C@H](O[C@@H]7O[C@H](CO)[C@@H](O)[C@H](O)[C@H]7O)[C@@](C)(CO)C6[C@H](O)C[C@@]5(C)[C@]3(C)CC4)OC[C@H](O)[C@@H]2O)[C@H](O)[C@H](O)[C@H]1O[C@@H]1OC[C@@H](O)[C@H](O[C@@H]2OC[C@](O)(CO)[C@H]2O)[C@H]1O (some centres undefined)
inactive: activity change, negative = cytotoxicity (JEG-3) 3.02% [at 6.55 µM] | activity change, negative = cytotoxicity (OV90) 1.6% [at 6.55 µM] | activity change, negative = cytotoxicity (SKOV3) 1.77% [at 6.55 µM] | activity change, negative = cytotoxicity (Tov-21-G) -2.34% [at 6.55 µM] | activity change, negative = cytotoxicity (Tov112D) 7.29% [at 6.55 µM]

N#Cc1ccc(C(=O)N2CCC3(CC2)N=C(N)c2c(F)ccc(F)c2N3)cn1
inactive: Potency (JEG-3) | Potency (OV90) | Potency (Tov-21-G) | Potency (Tov112D)

OCC1OC(Oc2cc(O)cc(/C=C/c3ccc(O)cc3)c2)C(O)C(O)C1O (centres undefined)
inactive: Potency (JEG-3) | Potency (OV90) | Potency (SKOV3) | Potency (Tov112D)

CCCCNc1ccc(-c2ccc(CN3CCOCC3)cn2)c(NC2CCC(O)CC2)c1 (centres undefined)
inactive: Potency (JEG-3) | Potency (OV90) | Potency (SKOV3) | Potency (Tov-21-G) | Potency (Tov112D)

CC(C)(C#N)c1ccc(N2C(=O)OCc3cnc4ccc(-c5cnc6ccccc6c5)cc4c32)cc1
inactive: Potency (JEG-3)
active: Potency (PA-1) 12.6 µM | Potency (SKOV3) 2.82 µM | Potency (Tov-21-G) 10 µM

C=C[C@@]12COC(=O)C(=C)C1[C@@H](O)[C@H](C(=C)C(=O)OC)[C@@H](OC(=O)C(=C)CO)C2 (some centres undefined)
inactive: Potency (JEG-3) | Potency (OV90) | Potency (Tov-21-G) | Potency (Tov112D)

C/C(=C\CCC(C)CCO)C(=O)OC1(C)CCC2C(C(=O)O)=COC(OC3OC(CO)C(O)C(O)C3O)C21 (centres undefined)
inactive: Potency (JEG-3) | Potency (OV90) | Potency (Tov-21-G) | Potency (Tov112D)

O=C(O)C1CN(Cc2ccc(-c3nc4cc(Cc5ccccc5F)ccc4s3)c(F)c2)C1
inactive: activity change, negative = cytotoxicity (JEG-3) 9.86% [at 11.6 µM] | activity change, negative = cytotoxicity (OV90) 12.7% [at 11.6 µM] | activity change, negative = cytotoxicity (Tov-21-G) 0.219% [at 11.6 µM] | activity change, negative = cytotoxicity (Tov112D) 10.6% [at 11.6 µM]

COc1ccc(C(=O)Nc2ncc(-c3ccc(C(=O)O)cc3)s2)cc1
active: Potency (JEG-3) 15.8 µM | Potency (OV90) 10 µM | Potency (Tov-21-G) 14.1 µM | Potency (Tov112D) 14.1 µM

CCC(C)C(=O)OC1CC(O)C23C4OCC5(C(O)CC2C1(C)C(O)O4)C3C(=O)CC1(C)C(c2ccoc2)CC2OC215 (centres undefined)
active: Potency (OV90) 1.78 µM | Potency (Tov112D) 11.2 µM
inactive: Potency (JEG-3)

CC1CCC23COC(=O)C2=CC(O)CC3C1(C)CCC1=CC(O)OC1=O (centres undefined)
inactive: Potency (JEG-3) | Potency (OV90) | Potency (Tov-21-G) | Potency (Tov112D)

CC(C)[C@@](C)(O)[C@@H]1CN(c2nc(-c3[nH]nc4ncccc34)c(F)cc2Cl)CCN1
inactive: Potency (OV90) | Potency (Tov112D)
active: Potency (JEG-3) 25.1 µM

CC1COC(Nc2ccc3ncnc(Nc4ccc(OCc5nccs5)c(Cl)c4)c3c2)=N1 (centres undefined)
inactive: Potency (JEG-3) | Potency (PA-1)
active: Potency (SKOV3) 15.8 µM

CO[C@H]1/C=C/C=C/C=C/C[C@H](OC(=O)[C@@H](C)NC(=O)C2CCCCC2)[C@H](C)[C@@H](O)/C(C)=C/CCc2cc(O)cc(c2)NC(=O)C1
active: Potency (PA-1) 0.355 µM | Potency (SKOV3) 3.16 µM | Potency (Tov-21-G) 2.82 µM
inactive: Potency (JEG-3)

CC(=O)OC12COC1CC(O)C1(C)C(=O)C(O)C3=C(C)C(OC(=O)C(O)C(NC(=O)OC(C)(C)C)c4ccccc4)CC(O)(C(OC(=O)c4ccccc4)C21)C3(C)C (centres undefined)
inactive: Potency (JEG-3) | Potency (OV90) | Potency (SKOV3) | Potency (Tov112D)

CO[C@@H](C)Cn1c(=O)n(C)c2cnc3ccc(-c4cncc(C(C)(C)O)c4)cc3c21
active: Potency (JEG-3) 31.6 µM | Potency (PA-1) 0.891 µM

Oc1ccc(CNc2ccccc2F)c2cccnc12
inactive: Potency (JEG-3)
active: Potency (PA-1) 17.8 µM

CN(CCc1ccc(Nc2ncc(-c3cccnc3)s2)cc1)Cc1ccccc1
inactive: Potency (JEG-3) | Potency (OV90) | Potency (Tov-21-G) | Potency (Tov112D)

O=C(c1ccccc1)c1ccc2nc(NC(=O)c3csc(C4CCN(c5ncnc6ccsc56)CC4)n3)[nH]c2c1
active: Potency (OV90) 17.8 µM | Potency (Tov112D) 12.6 µM
inactive: Potency (JEG-3)

C=C1C(=O)OC2/C=C(\CO)CC/C=C(\C=O)CC(OC(=O)CC(C)C)C12 (centres undefined)
inactive: Potency (JEG-3) | Potency (OV90) | Potency (Tov112D)

CC(C)(C)Nc1nc(Nc2ccc(C(N)=O)cc2)cc(N)c1C#N
inactive: Potency (JEG-3) | Potency (OV90) | Potency (Tov112D)

C=C(C)C(=O)O[C@H]1C[C@@](C)(O)C(=O)CC(O)/C(C)=C\[C@H]2OC(=O)C(=C)[C@H]12 (some centres undefined)
inactive: Potency (JEG-3) | Potency (OV90) | Potency (Tov112D)

CCOC(=O)C(CCc1ccccc1)NC(C)C(=O)N1C(=O)N(C)CC1C(=O)O (centres undefined)
inactive: Potency (JEG-3) | Potency (OV90) | Potency (SKOV3) | Potency (Tov-21-G) | Potency (Tov112D)

Cc1[nH]nc(C(F)(F)F)c1Cc1sc2c(c1C(=O)N1C[C@](C)(O)CO1)c(=O)n(C)c(=O)n2C(C)C
inactive: Potency (JEG-3) | Potency (OV90) | Potency (Tov-21-G) | Potency (Tov112D)

CN1CCC(Nc2nc(Nc3ccc(Oc4ccccc4)cc3)c3c(=O)[nH]cc(Br)c3n2)CC1
inactive: Potency (JEG-3) | Potency (OV90) | Potency (Tov-21-G) | Potency (Tov112D)

CCS(=O)(=O)N1CCN(c2ccc(Nc3ncc(C(N)=O)c(NC4CC4)n3)cc2)CC1
active: Potency (OV90) 12.6 µM | Potency ([1]; HiBiT) 1.98 µM
inactive: Potency (JEG-3) | Potency (Tov112D) | activity change, negative = inhibition ([1]; Viability, at 45.9 µM (top of the series)) 5.56%
